According to the supplement of paper PMC10849652:
The full data set covers some 8,800 targets. This sample favours those with a hit. About 0.5% of all pairs of compound and target were hits.

Tests used:
Assay in all cases: log2 fold change, soluble protein after heating vs DMSO (PISA); higher = thermal stabilisation; K562 lysate, 10 uM; active = over 0.2 and 3.5 SD of the protein, either way, in both replicates (recomputed)
alvocidib = compound: CN1CC[C@H](c2c(O)cc(O)c3c(=O)cc(-c4ccccc4Cl)oc23)[C@H](O)C1 [alvocidib]
Procedure, shortened: (§1)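 Log-two fold change in thermal stability relative to solvent controls is reported from duplicates. For each sample, crude K562 extract from dounce-homogenised pellets in PBS pH 7.4 with 1 mM MgCl2, at 1 mg/mL protein, was treated with 10 μM compound for 30 min. Aliquots heated for 3 min across 48°C-58°C were pooled, brought to 0.5% NP-40 at 4°C and cleared at 21,000xg for 90 min. The supernatant was quantified by TMTpro 16plex LC-MS/MS with channel sums equalised.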

Tubastatin A = compound: CN1CCc2c(c3ccccc3n2Cc2ccc(C(=O)NO)cc2)C1 [Tubastatin A]
Procedure, shortened: as §1

[1] = compound: CNC(=O)C1=CC=CC=C1NC2=NC(=NC=C2Cl)NC3=C(C=C(C=C3)N4CCOCC4)OC
Procedure, shortened: as §1

defactinib = compound: CNC(=O)c1ccc(Nc2ncc(C(F)(F)F)c(NCc3nccnc3N(C)S(C)(=O)=O)n2)cc1 [defactinib]
Procedure, shortened: as §1

[2] = compound: CNc1nc(-c2ccc3c(N)n[nH]c3c2)cc(N2C[C@@H](C(=O)NC3CCCCC3)CC[C@H]2C)n1
Procedure, shortened: as §1

encorafenib = compound: COC(=O)N[C@@H](C)CNc1nccc(-c2cn(C(C)C)nc2-c2cc(Cl)cc(NS(C)(=O)=O)c2F)n1 [encorafenib]
Procedure, shortened: as §1

[3] = compound: COC(=O)[C@H](CCSC)NC(=O)C1=C(C=C(C=C1)NC[C@H](CS)N)C2=CC=CC=C2
Procedure, shortened: as §1

alisertib = compound: COc1cc(Nc2ncc3c(n2)-c2ccc(Cl)cc2C(c2c(F)cccc2OC)=NC3)ccc1C(=O)O [alisertib]
Procedure, shortened: as §1

[4] = compound: COc1cc2nc(-c3cc(F)ccc3O)nc(N[C@@H]3CNC[C@H]3C(C)(C)O)c2cc1OC
Procedure, shortened: as §1

gefitinib = compound: COc1cc2ncnc(Nc3ccc(F)c(Cl)c3)c2cc1OCCCN1CCOCC1 [gefitinib]
Procedure, shortened: as §1

lapatinib = compound: CS(=O)(=O)CCNCc1ccc(-c2ccc3ncnc(Nc4ccc(OCc5cccc(F)c5)c(Cl)c4)c3c2)o1 [lapatinib]
Procedure, shortened: as §1

pictilisib = compound: CS(=O)(=O)N1CCN(Cc2cc3nc(-c4cccc5[nH]ncc45)nc(N4CCOCC4)c3s2)CC1 [pictilisib]
Procedure, shortened: as §1

crizotinib = compound: C[C@@H](Oc1cc(-c2cnn(C3CCNCC3)c2)cnc1N)c1c(Cl)ccc(F)c1Cl [crizotinib]
Procedure, shortened: as §1

[5] = compound: C[C@H](C1=CC=C(C=C1)C(=O)NC2=C3C=CNC3=NC=C2)N
Procedure, shortened: as §1

duvelisib = compound: C[C@H](Nc1ncnc2nc[nH]c12)c1cc2cccc(Cl)c2c(=O)n1-c1ccccc1 [duvelisib]
Procedure, shortened: as §1

gandotinib = compound: Cc1cc(Nc2cc(CN3CCOCC3)c3nc(C)c(Cc4ccc(Cl)cc4F)n3n2)n[nH]1 [gandotinib]
Procedure, shortened: as §1

tozasertib = compound: Cc1cc(Nc2cc(N3CCN(C)CC3)nc(Sc3ccc(NC(=O)C4CC4)cc3)n2)n[nH]1 [tozasertib]
Procedure, shortened: as §1

doramapimod = compound: Cc1ccc(-n2nc(C(C)(C)C)cc2NC(=O)Nc2ccc(OCCN3CCOCC3)c3ccccc23)cc1 [doramapimod]
Procedure, shortened: as §1

bafetinib = compound: Cc1ccc(NC(=O)c2ccc(CN3CC[C@H](N(C)C)C3)c(C(F)(F)F)c2)cc1Nc1nccc(-c2cncnc2)n1 [bafetinib]
Procedure, shortened: as §1

[6] = compound: Cc1cccc(CC(=O)N2CCc3c2ccc(-c2cn(C)c4ncnc(N)c24)c3F)n1
Procedure, shortened: as §1

Measured: log2 fold change

PCBP2 (UniProt H3BRU6)
inactive: alvocidib 0.033 | Tubastatin A -0.116 | [1] 0.082 | defactinib 0.061 | [2] 0.018 | encorafenib 0.04 | [3] 0.017 | alisertib -0.023 | [4] 0.072 | gefitinib -0.145 | lapatinib 0.116 | pictilisib -0.021 | crizotinib -0.04 | [5] 0.044 | duvelisib 0.028 | gandotinib 0.01 | tozasertib -0.112 | doramapimod -0.119 | bafetinib 0.079 | [6] -0.041

PTGS1 isoform 6 (UniProt P23219)
Chain of UniProt P23219 (P23219 whole entry, looked up): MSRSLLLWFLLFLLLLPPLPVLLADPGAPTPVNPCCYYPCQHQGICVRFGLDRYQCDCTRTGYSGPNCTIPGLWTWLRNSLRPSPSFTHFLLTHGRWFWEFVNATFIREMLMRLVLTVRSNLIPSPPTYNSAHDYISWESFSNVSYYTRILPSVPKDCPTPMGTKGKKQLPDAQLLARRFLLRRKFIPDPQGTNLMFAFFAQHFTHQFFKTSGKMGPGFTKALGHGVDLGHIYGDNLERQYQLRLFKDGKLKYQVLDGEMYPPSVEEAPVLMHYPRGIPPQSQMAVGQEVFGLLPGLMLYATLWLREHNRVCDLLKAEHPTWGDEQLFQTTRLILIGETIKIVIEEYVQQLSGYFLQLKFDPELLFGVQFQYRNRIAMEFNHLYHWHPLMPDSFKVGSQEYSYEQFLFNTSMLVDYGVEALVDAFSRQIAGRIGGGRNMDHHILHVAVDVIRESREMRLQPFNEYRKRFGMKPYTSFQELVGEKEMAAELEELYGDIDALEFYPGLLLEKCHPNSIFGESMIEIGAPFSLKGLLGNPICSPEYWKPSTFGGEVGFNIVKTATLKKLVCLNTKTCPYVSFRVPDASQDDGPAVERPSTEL
active: [5] -0.236
inactive: alvocidib -0.154 | Tubastatin A 0.023 | [1] -0.052 | defactinib -0.119 | [2] -0.057 | encorafenib -0.008 | [3] 0.027 | alisertib -0.051 | [4] 0.021 | gefitinib -0.011 | lapatinib 0.004 | pictilisib -0.068 | crizotinib 0.007 | duvelisib -0.001 | gandotinib 0.109 | tozasertib 0.029 | doramapimod 0.036 | bafetinib -0.079 | [6] 0.093

POLR2M (UniProt P0CAP2)
inactive: alvocidib -0.002 | Tubastatin A 0.031 | [1] 0.021 | defactinib 0.037 | [2] 0.035 | [3] -0.047 | alisertib -0.011 | [4] 0.019 | gefitinib 0.027 | lapatinib -0.034 | pictilisib -0.055 | crizotinib 0.016 | [5] -0.031 | duvelisib 0.015 | gandotinib 0.02 | tozasertib 0.185 | doramapimod 0.009 | bafetinib -0.011 | [6] 0.041
active: encorafenib 0.33

PGGT1B (UniProt P53609)
Chain of UniProt P53609 (P53609 whole entry, looked up): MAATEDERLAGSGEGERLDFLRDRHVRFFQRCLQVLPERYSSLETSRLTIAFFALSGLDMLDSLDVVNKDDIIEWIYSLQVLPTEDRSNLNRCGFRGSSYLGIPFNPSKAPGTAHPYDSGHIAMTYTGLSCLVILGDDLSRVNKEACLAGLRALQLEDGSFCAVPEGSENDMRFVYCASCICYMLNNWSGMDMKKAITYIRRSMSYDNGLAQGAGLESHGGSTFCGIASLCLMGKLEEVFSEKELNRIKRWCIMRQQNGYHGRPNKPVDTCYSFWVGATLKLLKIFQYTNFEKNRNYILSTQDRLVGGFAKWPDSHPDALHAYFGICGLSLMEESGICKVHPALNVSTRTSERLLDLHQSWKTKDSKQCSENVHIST
active: [3] 0.454
inactive: alvocidib 0.032 | Tubastatin A 0.036 | [1] -0.068 | defactinib 0.022 | [2] -0.117 | encorafenib -0.039 | alisertib -0.011 | [4] -0.032 | gefitinib -0.021 | lapatinib 0.013 | pictilisib -0.012 | crizotinib 0.01 | [5] 0.013 | duvelisib -0.019 | gandotinib -0.158 | tozasertib 0.083 | doramapimod 0.047 | bafetinib 0.076 | [6] -0.074

PRKCA (UniProt P17252)
inactive: alvocidib 0.034 | Tubastatin A -0.005 | [1] -0.027 | defactinib 0.032 | [2] -0.041 | encorafenib 0.048 | [3] -0.041 | alisertib -0.031 | [4] 0.133 | gefitinib -0.038 | lapatinib -0.041 | pictilisib -0.021 | crizotinib -0.019 | [5] 0.054 | duvelisib -0.057 | gandotinib -0.207 | tozasertib 0.021 | doramapimod -0.023 | bafetinib -0.069 | [6] -0.079

PLEKHF1 (UniProt Q96S99)
Chain of UniProt Q96S99 (Q96S99 whole entry, looked up): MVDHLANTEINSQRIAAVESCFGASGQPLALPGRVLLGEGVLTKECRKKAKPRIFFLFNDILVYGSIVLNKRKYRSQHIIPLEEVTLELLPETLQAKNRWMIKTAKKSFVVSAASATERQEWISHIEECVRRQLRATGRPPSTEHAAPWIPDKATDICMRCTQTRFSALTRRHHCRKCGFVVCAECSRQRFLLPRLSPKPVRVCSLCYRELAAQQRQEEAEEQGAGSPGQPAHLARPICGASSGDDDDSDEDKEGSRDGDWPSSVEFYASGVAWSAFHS
inactive: alvocidib -0.001 | Tubastatin A -0.051 | [1] 0.058 | defactinib -0.007 | [2] -0.033 | encorafenib -0.025 | [3] -0.009 | alisertib -0.008 | [4] -0.001 | gefitinib 0.007 | lapatinib -0.022 | pictilisib -0.016 | crizotinib -0.021 | [5] -0.043 | duvelisib 0.058 | gandotinib 0.023 | tozasertib 0.02 | doramapimod 0.016 | bafetinib 0.013 | [6] 0.026

PDF (UniProt Q9HBH1)
Chain of UniProt Q9HBH1 (Q9HBH1 whole entry, looked up): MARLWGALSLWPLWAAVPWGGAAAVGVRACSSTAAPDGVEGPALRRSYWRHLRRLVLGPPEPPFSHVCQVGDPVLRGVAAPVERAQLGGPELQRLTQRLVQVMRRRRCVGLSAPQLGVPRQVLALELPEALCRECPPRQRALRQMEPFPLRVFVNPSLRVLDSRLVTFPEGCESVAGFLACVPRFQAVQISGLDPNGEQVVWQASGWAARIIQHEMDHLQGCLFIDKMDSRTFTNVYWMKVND
active: [3] -0.293
inactive: alvocidib 0.01 | Tubastatin A -0.065 | [1] 0.083 | defactinib 0.059 | [2] 0.011 | encorafenib 0.028 | alisertib 0.048 | [4] -0.181 | gefitinib -0.064 | lapatinib 0.027 | pictilisib -0.016 | crizotinib -0.067 | [5] 0.018 | duvelisib -0.076 | gandotinib -0.019 | tozasertib 0.029 | doramapimod 0.027 | bafetinib -0.162 | [6] 0.025

PCIF1 (UniProt Q9H4Z3)
Chain of UniProt Q9H4Z3 (Q9H4Z3 whole entry, looked up): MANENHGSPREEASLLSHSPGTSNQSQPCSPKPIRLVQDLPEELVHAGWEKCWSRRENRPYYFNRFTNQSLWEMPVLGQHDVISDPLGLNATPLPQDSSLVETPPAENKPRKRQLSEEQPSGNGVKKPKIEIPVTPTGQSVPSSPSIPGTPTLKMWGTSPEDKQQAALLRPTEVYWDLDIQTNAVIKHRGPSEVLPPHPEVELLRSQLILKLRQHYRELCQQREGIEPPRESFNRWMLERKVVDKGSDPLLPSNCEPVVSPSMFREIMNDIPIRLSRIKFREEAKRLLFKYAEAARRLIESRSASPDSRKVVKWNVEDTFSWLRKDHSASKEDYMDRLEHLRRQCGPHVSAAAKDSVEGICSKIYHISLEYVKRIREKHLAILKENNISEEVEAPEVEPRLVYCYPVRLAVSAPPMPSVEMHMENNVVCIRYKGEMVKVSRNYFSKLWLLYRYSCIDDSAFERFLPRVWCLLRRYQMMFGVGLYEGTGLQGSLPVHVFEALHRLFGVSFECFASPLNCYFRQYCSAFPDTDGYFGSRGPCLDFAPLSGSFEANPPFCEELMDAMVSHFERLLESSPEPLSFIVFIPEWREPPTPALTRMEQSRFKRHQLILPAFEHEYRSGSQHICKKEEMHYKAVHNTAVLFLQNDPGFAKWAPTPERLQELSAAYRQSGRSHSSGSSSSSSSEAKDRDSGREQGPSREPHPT
active: [5] -0.239
inactive: alvocidib 0.038 | Tubastatin A 0.006 | [1] -0.024 | defactinib 0.051 | [2] 0.02 | encorafenib 0.017 | [3] 0.02 | alisertib 0.04 | [4] 0.01 | gefitinib -0.051 | lapatinib -0.059 | pictilisib -0.016 | crizotinib -0.001 | duvelisib 0.216 | gandotinib 0.074 | tozasertib -0.003 | doramapimod 0.017 | bafetinib -0.059 | [6] 0.09

PIKFYVE (UniProt Q9Y2I7)
inactive: alvocidib -0.049 | Tubastatin A -0.126 | [1] 0.032 | defactinib 0.078 | [2] -0.031 | encorafenib 0.044 | [3] 0.088 | alisertib 0.031 | [4] 0.004 | gefitinib -0.005 | lapatinib -0.039 | pictilisib -0.06 | crizotinib -0.002 | [5] -0.058 | duvelisib -0.013 | gandotinib 0.01 | tozasertib -0.014 | doramapimod 0.029 | bafetinib -0.053 | [6] 0.066

PUS1 (UniProt Q9Y606)
Chain of UniProt Q9Y606 (Q9Y606 whole entry, looked up): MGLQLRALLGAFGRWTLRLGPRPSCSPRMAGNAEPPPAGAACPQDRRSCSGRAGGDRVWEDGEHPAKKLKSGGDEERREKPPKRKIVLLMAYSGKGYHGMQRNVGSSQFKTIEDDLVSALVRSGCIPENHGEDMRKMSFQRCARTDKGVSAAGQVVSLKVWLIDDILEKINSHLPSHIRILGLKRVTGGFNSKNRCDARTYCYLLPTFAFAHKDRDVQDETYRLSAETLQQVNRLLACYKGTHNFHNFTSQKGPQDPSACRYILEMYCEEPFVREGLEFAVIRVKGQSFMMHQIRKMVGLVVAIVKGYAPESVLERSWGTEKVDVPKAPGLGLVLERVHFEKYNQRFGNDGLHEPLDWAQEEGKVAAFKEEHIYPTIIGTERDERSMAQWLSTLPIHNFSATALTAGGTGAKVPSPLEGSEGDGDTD
inactive: alvocidib -0.002 | Tubastatin A -0.049 | [1] -0.008 | defactinib 0.002 | [2] -0.029 | encorafenib 0 | [3] 0.086 | alisertib 0.005 | [4] 0.014 | gefitinib -0.019 | lapatinib -0.042 | pictilisib -0.058 | crizotinib -0.062 | [5] -0.006 | duvelisib 0.008 | gandotinib -0.033 | tozasertib 0.012 | doramapimod 0.006 | bafetinib -0.047 | [6] 0.027

PTK2 (UniProt Q05397)
Chain of UniProt Q05397 (Q05397 whole entry, looked up): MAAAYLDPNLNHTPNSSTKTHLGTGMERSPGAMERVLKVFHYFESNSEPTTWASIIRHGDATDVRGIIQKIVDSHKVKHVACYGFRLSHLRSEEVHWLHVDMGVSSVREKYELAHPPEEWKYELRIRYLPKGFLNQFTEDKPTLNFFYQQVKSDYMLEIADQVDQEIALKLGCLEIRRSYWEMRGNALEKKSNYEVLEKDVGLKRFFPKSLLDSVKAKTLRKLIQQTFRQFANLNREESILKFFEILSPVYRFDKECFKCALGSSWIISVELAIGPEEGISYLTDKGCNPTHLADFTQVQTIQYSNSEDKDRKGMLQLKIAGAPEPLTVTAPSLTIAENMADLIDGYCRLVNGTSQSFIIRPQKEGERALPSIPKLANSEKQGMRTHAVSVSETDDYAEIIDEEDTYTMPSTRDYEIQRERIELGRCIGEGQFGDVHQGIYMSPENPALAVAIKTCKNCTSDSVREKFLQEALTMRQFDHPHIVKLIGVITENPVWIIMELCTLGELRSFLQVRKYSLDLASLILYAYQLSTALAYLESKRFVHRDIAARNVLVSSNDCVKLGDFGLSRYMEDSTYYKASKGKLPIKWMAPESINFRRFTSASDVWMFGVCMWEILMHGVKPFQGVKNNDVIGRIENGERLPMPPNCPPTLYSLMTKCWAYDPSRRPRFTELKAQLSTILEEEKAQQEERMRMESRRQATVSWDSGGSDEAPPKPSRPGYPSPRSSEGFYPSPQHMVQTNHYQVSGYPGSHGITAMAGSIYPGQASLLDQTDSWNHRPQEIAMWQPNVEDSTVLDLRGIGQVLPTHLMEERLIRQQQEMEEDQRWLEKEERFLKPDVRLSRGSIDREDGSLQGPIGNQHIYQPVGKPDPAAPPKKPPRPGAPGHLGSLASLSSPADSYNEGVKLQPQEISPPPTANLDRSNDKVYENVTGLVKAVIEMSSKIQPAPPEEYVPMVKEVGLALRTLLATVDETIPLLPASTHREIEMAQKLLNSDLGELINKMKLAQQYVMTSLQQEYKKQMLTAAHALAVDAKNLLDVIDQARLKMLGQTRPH
active: [1] 0.54 | defactinib 0.518
inactive: alvocidib 0.02 | Tubastatin A -0.033 | [2] -0.055 | encorafenib -0.057 | [3] -0.126 | alisertib 0.17 | [4] 0.113 | gefitinib -0.022 | lapatinib -0.116 | pictilisib 0.038 | crizotinib 0.414 | [5] 0.007 | duvelisib -0.076 | gandotinib 0.396 | tozasertib 0.026 | bafetinib -0.008 | [6] -0.117

PPP2R5B (UniProt Q15173)
Chain of UniProt Q15173 (Q15173 whole entry, looked up): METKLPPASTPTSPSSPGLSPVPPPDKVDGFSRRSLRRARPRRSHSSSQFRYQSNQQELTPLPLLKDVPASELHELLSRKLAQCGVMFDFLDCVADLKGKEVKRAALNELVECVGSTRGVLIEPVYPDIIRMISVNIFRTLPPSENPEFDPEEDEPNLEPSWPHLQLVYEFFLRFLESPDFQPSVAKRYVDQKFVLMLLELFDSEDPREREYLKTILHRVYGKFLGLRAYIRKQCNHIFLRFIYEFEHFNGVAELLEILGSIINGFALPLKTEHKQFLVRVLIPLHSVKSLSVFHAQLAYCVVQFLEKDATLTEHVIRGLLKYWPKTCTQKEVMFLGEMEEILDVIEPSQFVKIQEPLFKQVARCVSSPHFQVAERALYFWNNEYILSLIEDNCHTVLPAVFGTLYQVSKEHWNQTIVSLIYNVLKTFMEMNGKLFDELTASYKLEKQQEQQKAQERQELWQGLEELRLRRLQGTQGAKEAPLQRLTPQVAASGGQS
inactive: alvocidib 0.069 | Tubastatin A -0.012 | [1] -0.03 | defactinib -0.091 | [2] -0.056 | encorafenib -0.017 | [4] 0.046 | lapatinib -0.089 | pictilisib -0.064 | crizotinib 0.075 | [5] -0.017 | duvelisib 0.021 | gandotinib -0.168 | tozasertib 0.04 | doramapimod 0.005 | bafetinib 0.054 | [6] -0.036
active: [3] 0.288
